Hits are enriched below; roughly 2.3% of the tested compounds scored in any of these assays.
GBA activity: human lysosomal glucosylceramidase modulation. purified enzyme, resorufin glucoside fluorescence (screen aimed at inhibitors), 20 min. Potency, µM. 1.1% of 48,000 active. AID 360; in the data active means potency below about 15 µM; inconclusive means mostly about 16 µM to 33 µM;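 further: the screen sought inhibitors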
Target sequence (P04062 whole entry, looked up): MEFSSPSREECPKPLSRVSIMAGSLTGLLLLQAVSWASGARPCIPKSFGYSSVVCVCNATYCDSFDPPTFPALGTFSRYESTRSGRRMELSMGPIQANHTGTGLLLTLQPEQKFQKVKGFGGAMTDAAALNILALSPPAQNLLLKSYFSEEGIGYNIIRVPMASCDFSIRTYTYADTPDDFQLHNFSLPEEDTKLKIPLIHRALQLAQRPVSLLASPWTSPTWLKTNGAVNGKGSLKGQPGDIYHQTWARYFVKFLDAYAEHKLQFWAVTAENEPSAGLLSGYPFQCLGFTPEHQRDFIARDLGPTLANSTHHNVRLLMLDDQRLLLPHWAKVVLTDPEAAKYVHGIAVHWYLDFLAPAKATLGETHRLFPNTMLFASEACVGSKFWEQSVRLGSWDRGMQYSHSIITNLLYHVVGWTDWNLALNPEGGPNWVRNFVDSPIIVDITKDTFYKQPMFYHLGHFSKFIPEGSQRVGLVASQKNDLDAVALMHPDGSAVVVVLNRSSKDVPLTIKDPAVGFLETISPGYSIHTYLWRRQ
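Normal human glucocerebrosidase (0.2 nM final) was assayed with resorufin β-D-glucopyranoside (30 uM final) in 50mM citric acid/KH2PO4, 10mM sodium taurocholate, 0.01% tween-20, pH 5.9. Compounds were titrated; fluorescence (Ex 548, Em 600) read after 20 min at RT.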
PK Bst: alters activity of Bacillus stearothermophilus pyruvate kinase; purified pyruvate kinase, luminescence ATP production; ribose 5-phosphate activator present at AC10; Potency, µM; 1.2% of 51,000 active; AID 361; in the data active means potency below about 11 µM; inconclusive means mostly about 12 µM to 25 µM;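 the screen sought inhibitors and activators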;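 further: scaled between full activation by ribose 5 phosphate and full inhibition by luteolin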
Numbers without * were called inactive; i = inactive; ? = inconclusive; . = no result shown. Potency means the concentration at half of the fitted maximal effect.

SMILES	GBA activity	PK Bst
Cc1ccsc1/C=N/n1cnc2sc(C)c(C)c2c1=O	>76.9	>57
N#CC1=C(N)N(c2ccccc2)C2=C(C(=O)CCC2)C1c1cccs1 (stereo not given)	12.9*	>57
Cc1c(C(=O)Nc2ccc(Cl)cn2)oc2ccccc12	>76.9	>57
Cc1cc(N2CCOCC2)nc2ccc(NC(=O)C3CCC(C)CC3)cc12 (stereo not given)	0.0606*	>57
Cc1ccccc1C(=O)N1CCCN(C(=O)c2ccccc2C)CC1	>76.9	>57
O=C(CN(C(=O)c1cc2c(s1)CCC2)C1CCCC1)NCc1cccs1	>76.9	>57
O=C1CC(c2ccccc2)n2nc(N3C(=O)c4ccccc4C3=O)nc2N1 (stereo not given)	.	>25.6
CC(C)(C)c1cc(Cc2ccccc2)[nH]n1	.	>57
Cc1cnc(C(=O)N2CCN(S(=O)(=O)c3ccc4ccccc4c3)CC2)cn1	>76.9	.
COc1ccc(-c2ccc(-c3noc(-c4ccc(OC)c(OC)c4)n3)c(OC)n2)cc1	>76.9	>57
CN(C1CCCCC1)S(=O)(=O)Cc1ccccc1	>76.9	>57
Cc1sc2nc(CN(Cc3cccs3)C(=O)NC3CCCCC3)[nH]c(=O)c2c1C	?	>57
COc1ccc(Nc2nc(N3CCCC3)nc3ccccc23)c(OC)c1	3.37*	>57
COc1cccc(N2CCN(Cc3nc(N)nc(Nc4ccccc4)n3)CC2)c1	2.91*	>57
Cc1cc(C(=O)CN2C(=O)C3CC=CCC3C2=O)c(C)n1-c1ccccc1 (stereo not given)	>76.9	6.03*
COc1cc(/C=N/O)ccc1OCc1ccc(C(=O)O)cc1	.	0.388*
COc1ccc(N2CCN(C(=O)c3ccc(C)cc3Cl)CC2)cc1	>76.9	.
CCCSc1nnc2n(C)c(=O)c3c4c(sc3n12)CCC4	.	4.67*
COc1ccc(N2CCN(Cc3cc(=O)oc4c3ccc3ccccc34)CC2)cc1	3.32*	>57
CCN(CCCNC(=O)CN(C)S(=O)(=O)c1ccc2c(c1)CCC(=O)N2)c1cccc(C)c1	>76.9	>57
COC(=O)c1sccc1NC(=O)Cn1nnc(-c2ccc(C)cc2)n1	15.2*	>57
CCOc1ccc(S(=O)(=O)N(C)CCO)cc1-c1nc2c(C(C)(C)C)nn(C)c2c(=O)[nH]1	.	>25.6
Cc1cc(N/C=C/C(=O)c2cccc3ccccc23)no1	.	9.31*
Cc1ccc2cc(C)c3nnc(SCC(=O)NCc4ccco4)n3c2c1	>76.9	?
C=CCn1c(=O)c2ccccc2n2c(SCc3c(C(=O)OCC)oc4ccccc34)nnc12	>76.9	>57
SMILES	GBA activity	PK Bst
COc1ccc(C2CC(c3ccccc3Cl)Nc3ncnn32)cc1OC (stereo not given)	>76.9	i
N#CCCC12CCCCC1=Nc1ccccc12 (stereo not given)	>76.9	>57
O=C(NCC1CCCO1)c1ccc2c(=O)n(CCc3ccccc3)c(=O)[nH]c2c1 (stereo not given)	>76.9	>57
COC(=O)c1ccc(-c2nc3ccccc3o2)cc1	>76.9	.
Cc1[nH]n2c(=O)c3c(nc2c1-c1ccccc1)CCC3	9.49*	>57
CCOC(=O)C1=C(N)OC2=C(C(=O)CC(C)(C)C2)C1c1ccccc1OCC#N (stereo not given)	>76.9	>57
COc1ccc(CCN2C(=O)CC(C(N)=O)SC2=Nc2ccccc2)cc1OC (stereo not given)	>76.9	>57
O=C(NCCO)c1nc(NCCO)c2ccccc2n1	>76.9	>57
CNc1nc(-c2ccc(Cl)cc2)cs1	>76.9	8.12*
COc1cc2c(cc1OC)C(C)N(C(=O)CCN1C(=O)C3C4C=CC(C4)C3C1=O)CC2 (stereo not given)	>76.9	>57
CCOC(=O)CC1=CC(C)(CC(=O)OCC)C(C#N)(C#N)C(N)=C1C#N (stereo not given)	4.84*	>57
Cc1cc(=O)n(CC(C)O)c(O)c1C#N (stereo not given)	>76.9	>57
CCOC(=O)C1[C@H]2C(=O)N(C(C)c3ccc(OC)cc3)C[C@]23C=C[C@H]1O3 (stereo not given in full)	>76.9	i
CCOC(=O)c1c(C#N)c(SCC(=O)Nc2ccc(OC)cc2)nc2c1CN(CC)CC2	>76.9	>57
CCOC(=O)c1ccccc1NC(=O)c1c(O)c2ccccc2n(CC)c1=O	.	>57
O=C(Nc1cccc2cccnc12)c1ccc(Br)o1	?	>57
COc1ccc(NC(=O)C2C(=O)N(C)C3(C)CC2c2ccccc2O3)cc1 (stereo not given)	>76.9	>57
O=C(Nc1ccc2nc(-c3cccs3)[nH]c2c1)c1ccco1	?	9.46*
COc1cccc(-c2nc(CS(=O)(=O)CC(=O)NCCCN3CCc4ccccc4C3)c(C)o2)c1	>76.9	>57
COc1ccc(-c2noc(CCC(=O)Nc3nc4ccccc4s3)n2)cc1	>76.9	>57
CCCc1[nH]n(-c2nc3ccccc3s2)c(=O)c1C=NCCN1CCOCC1	.	>25.6
CCCOC1(NC(=O)c2ccccc2)C(C)=CC(=O)C=C1C	>76.9	>57
COc1ccccc1NC(=O)C(C)NS(=O)(=O)c1ccc(Cl)cc1 (stereo not given)	>76.9	>57
CCNc1nc(-c2ccc(Cl)cc2)cs1	>76.9	10.1*
Nc1nc(CN2CCN(c3ccccn3)CC2)nc(Nc2ccc(Cl)cc2)n1	i	>11.4
CCOC(=O)N1CCN(C(=O)c2ccc(NC(=O)c3ccc(C)cc3)cc2)CC1	>76.9	>57
